HCMV antiviral = qHTS Assay for inhibitors of the human cytomegalovirus (HCMV); activity change, negative = inhibition, % at 57.5 µM; HFF cells, HCMV-luciferase reporter, 72 h; active compounds read low; 410,000 tested, 4.5% active; in the data active means activity change below about -60%; inconclusive means no clear call, values can overlap the other calls; inactive means above about -39%; further: on the % scale 0 is the no-effect control and ±100 the full control effect
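Luciferase read-out from HCMV-luciferase-infected HFFs (MOI 1 PFU/cell) 72 h post infection at 37C; compounds added after 16 h cell attachment; activity normalized between buffer-only basal and Salinomycin (10uM) inhibitor controls.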
SARS PLpro yeast = qHTS of Yeast-based Assay for SARS-CoV PLP. Potency, µM (top dose mostly 32.9 µM), inactives show top-dose activity, positive = growth rescue, usual class: activators. S. cerevisiae expressing SARS-CoV PLpro, growth rescue. 330,000 tested, 0.19% active. AID 485353, 2010; calls by dose curve; further: potency means the concentration at half of the fitted maximal effect; 0% is about no effect; nearly all actives have a fitted effect of over 55% in size
Sm TGR inh = qHTS Assay for the Inhibitors of Schistosoma Mansoni Peroxiredoxins. purified TGR, DTNB reduction, TNB absorbance 405 nm. Potency, µM (series often up to 114 µM), inactives show top-dose activity change, negative = inhibition, hits mostly inhibitors. 360,000 tested, 3% active. AID 485364, 2010; further: potency means the concentration at half of the fitted maximal effect; on the % scale 0 is the no-effect control and ±100 the full control effect; nearly all actives have a fitted effect of over 60% in size
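TGR 20 nM + NADPH 100 uM (dispensed conc.), cpd preinc 15 min RT; start with NADPH (500 uM addition) then DTNB (15 mM addition). Kinetic TNB absorbance, 405 nm filter. Four-parameter Hill fit across titration.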
HCV inhibitor = qHTS Assay for Inhibitors of Hepatitis C Virus (HCV) | Huh7.5.1 HCVcc-Cre infection, luciferase reporter, 44 h | Potency, µM (doses to about 41.8 µM), for the others: at the top dose activity change, negative = inhibition, usual class: inhibitors | 340,000 tested, 3.4% active | AID 651820, 2012; further: potency means the concentration at half of the fitted maximal effect; on the % scale 0 is the no-effect control and ±100 the full control effect
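Luciferase read-out (15 sec integration) after a 15 min room-temperature substrate step quantifies HCVcc-Cre infection. Cells, 1,000 per well, had compound added 4 h post-plating, then virus at ~0.5 moi, and were cultured 44 h.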
Pf growth 48h = Primary qHTS for delayed death inhibitors of the malarial parasite plastid, 48 hour incubation; P. falciparum luciferase growth in erythrocytes, 48 h; Potency, µM (series often up to 28.7 µM), inactives show top-dose activity change, negative = inhibition, usual class: inhibitors; 310,000 tested, 5.9% active; AID 504832, 2011; further: potency means the concentration at half of the fitted maximal effect; on the % scale 0 is the no-effect control and ±100 the full control effect
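Compounds are pin-transferred into medium, infected erythrocytes (2% hematocrit, 0.1% parasitemia final) are added, and plates sit one parasite generation at 37 C in 5% CO2. Detection reagent is then added and luminescence measured.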
Pf growth 96h = Primary qHTS for delayed death inhibitors of the malarial parasite plastid, 96 hour incubation. P. falciparum luciferase reporter growth, 96 h. AID 504834, 2011. 320,000 tested, 6.9% active. Potency, µM (highest dose often 28.7 µM), without a hit: at the highest dose activity change, negative = inhibition, hits mostly inhibitors; further: potency means the concentration at half of the fitted maximal effect; on the % scale 0 is the no-effect control and ±100 the full control effect
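Parasite growth measured via integrated firefly luciferase reporter in P. falciparum. Infected erythrocytes at 2% hematocrit, 0.05% parasitemia final were treated 96 hours at 37 C under 5% CO2, and luminescence was read.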
* = called active by the depositor; ! = not active in a repeat; [ ] = remark or other dose. This is a sample that favours compounds with a hit; in the whole collection about 15% have one here. Unless noted, the call rests on the fitted dose curve; in most records, active means well fitted curve in the direction sought with a large enough effect; inconclusive means small, poorly fitted or top-dose-only effect, or another doubt; inactive means no such curve, though single readings can be large; an effect the other way counts as inactive or inconclusive.

Screening Cc1ccc(-n2nc3c(N4CCC(C(=O)NCc5cccc(F)c5)CC4)nnc(C)c3c2C)cc1 returned SARS PLpro yeast -2%, Sm TGR inh -29%, HCV inhibitor -2%, Pf growth 48h inconclusive and Pf growth 96h 4.1µM*.
c1ccc2c(c1)OCC(C1=NCCN1)O2 (centres undefined) was read as HCMV antiviral 4, SARS PLpro yeast 2%, Sm TGR inh -23%, HCV inhibitor 0%[8.37 µM], Pf growth 48h inconclusive and Pf growth 96h 4.8µM*!.
Screening CCCC12CN3CC(CCC)(CN(C1)C3c1c(C)[nH]c(=O)[nH]c1=O)C2=O (centres undefined) returned HCMV antiviral 6 and Sm TGR inh 3%.
Screening O=C(Nc1cccc(NC(=O)c2ccc(Br)o2)c1)c1ccccc1 returned HCMV antiviral -11, SARS PLpro yeast -33%, Sm TGR inh -22%, HCV inhibitor -25%, Pf growth 48h 18% and Pf growth 96h 23%.
For C[C@@]12C(=O)N(Cc3ccccc3)CC(=O)N1[C@H]1c3ccccc3OC[C@@H]1[C@@H]2c1ccccc1 the results were HCMV antiviral 69, SARS PLpro yeast 3%, Sm TGR inh 4%, HCV inhibitor inconclusive, Pf growth 48h inconclusive and Pf growth 96h inconclusive.
`COc1ccc(Cn2c(CCC(=O)NCc3cccc(Cl)c3)nc3cccnc32)cc1` gave HCMV antiviral -37 and Sm TGR inh -1%.
For Cc1ccccc1Oc1cc(NC(=O)CCCn2nc(C)c([N+](=O)[O-])c2C)cc([N+](=O)[O-])c1 the results were HCMV antiviral inconclusive, SARS PLpro yeast -9%, Sm TGR inh -12%, HCV inhibitor inconclusive, Pf growth 48h inconclusive and Pf growth 96h 15µM*.
For O=C(Nc1ccc(C(=O)N2CCOCC2)cc1)c1ccccc1Cl the results were HCMV antiviral 10.
O=c1c2ccccc2ncn1CCCOc1ccccc1[N+](=O)[O-] was read as HCMV antiviral 29, SARS PLpro yeast -2%, Sm TGR inh 6%, HCV inhibitor inconclusive, Pf growth 48h 72% and Pf growth 96h 26%.
`CCS(=O)(=O)C1=NN2C(=N)/C(=C\c3ccc(OC(=O)c4ccco4)c(Br)c3)C(=O)N=C2S1` gave SARS PLpro yeast 8%, Sm TGR inh 45µM*, Pf growth 48h 5% and Pf growth 96h inconclusive.
Screening O=c1c(Cl)cc(Cl)nn1-c1ccccc1 returned HCMV antiviral -66*, SARS PLpro yeast -28%, Sm TGR inh inconclusive, HCV inhibitor inconclusive, Pf growth 48h -7% and Pf growth 96h -27%.
`CCc1ccc(NC(=O)N2CCN(C(=O)C3CCCO3)CC2)cc1` (centres undefined) gave HCMV antiviral -3, SARS PLpro yeast 2%, Sm TGR inh 5%, HCV inhibitor 24%, Pf growth 48h 62% and Pf growth 96h 15%.
`CC[C@@H](C)[C@@H](C(=O)Nc1ccc(C)cc1)N1Cc2ccccc2C1=O` gave HCMV antiviral 2 and Sm TGR inh 15%.
`COc1ccccc1NC(=O)N1CC(=O)Nc2sc3c(c2C1c1ccccc1)CCCC3` (centres undefined) gave HCMV antiviral 6 and Sm TGR inh -7%.
Screening CCCSCCCNC(=O)C1CCN(c2nc3ccccc3nc2C(F)(F)F)CC1 returned HCMV antiviral -11 and Sm TGR inh -7%.
Cc1ccc2oc(C(=O)NCc3ncc(C)[nH]3)c(C)c2c1 was read as HCMV antiviral -8, SARS PLpro yeast 0%, Sm TGR inh -26%, HCV inhibitor -8%, Pf growth 48h -10% and Pf growth 96h 5%.
For O=S(=O)(c1ccc2c(c1)C(=NO)c1cc(S(=O)(=O)N3CCCCC3)ccc1-2)N1CCCCC1 the results were HCMV antiviral -102*, SARS PLpro yeast 15%, Sm TGR inh 14%, HCV inhibitor 5µM*, Pf growth 48h 8.3µM* and Pf growth 96h inconclusive.
For COc1cc(CC2C(=O)Nc3ccccc32)cc(C)c1O (centres undefined) the results were HCMV antiviral -31, SARS PLpro yeast 3%, Sm TGR inh 40µM*, HCV inhibitor 5% and Pf growth 96h 4%.
`CC(=O)n1cc([C@@H]2C=C(C(=O)NCc3ccccc3)O[C@H](OCCCCO)C2)c2ccccc21` gave HCMV antiviral -7, SARS PLpro yeast -1%, Sm TGR inh 50µM*, HCV inhibitor -16%, Pf growth 48h inconclusive and Pf growth 96h inconclusive.
Screening Cn1c(C(=O)NC2CCCCCC2)cc2c(=O)n(C)c3ccccc3c21 returned HCMV antiviral 9, SARS PLpro yeast -3%, Sm TGR inh -34%, HCV inhibitor -7% and Pf growth 96h -8%.
Screening O=C(N/N=C\c1ccc([N+](=O)[O-])s1)c1cncc(Br)c1 returned HCMV antiviral -100*, SARS PLpro yeast -42%, Sm TGR inh -24%, HCV inhibitor 10µM*, Pf growth 48h 8.3µM* and Pf growth 96h 3.3µM*.
`CC(C)N(C)NC(=S)Nc1ccccc1` gave HCMV antiviral 0, SARS PLpro yeast inconclusive, Sm TGR inh -14%, HCV inhibitor 23%, Pf growth 48h -8% and Pf growth 96h 45%.
For Cc1cc(C(=O)Nc2nncs2)oc1C the results were HCMV antiviral 22, SARS PLpro yeast -1%, Sm TGR inh -7%, HCV inhibitor 13%, Pf growth 48h 42% and Pf growth 96h 2.6µM*.
Screening O=C1CCCN2N=C(SCC(=O)Nc3ccc(OC(F)(F)F)cc3)SC2=N1 returned HCMV antiviral -11, SARS PLpro yeast 0%, Sm TGR inh 3%, HCV inhibitor 25%, Pf growth 48h -17% and Pf growth 96h 12µM*.
For C=CCCN(C(CC(C)C)C(=O)OC)S(=O)(=O)c1ccccc1Br (centres undefined) the results were HCMV antiviral 0, SARS PLpro yeast -6%, Sm TGR inh 34%, HCV inhibitor 27%[8.37 µM], Pf growth 48h inconclusive and Pf growth 96h 12µM*.

Screens: PubChem BioAssay, National Center for Advancing Translational Sciences (NCATS)
